High-throughput results (PubChem BioAssay)
Shown is part of a subset that was picked to be rich in hits.
KDM4E inh: blocks human JMJD2E demethylase activity; Potency, µM (series often up to 57.1 µM), for the others: at the top dose activity change, negative = inhibition, usual class: inhibitors; B2RXH2; 230,000 compounds, 1.6% hits; JMJD2E catalytic domain, FDH-coupled NADH fluorescence (FDH is formaldehyde dehydrogenase);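 also: potency is read from the fitted curve at half-maximal effect; 0% = wells with enzyme and -100% = buffer wells without enzyme; nearly all actives have a fitted effect of over 50% in size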
Target sequence (B2RXH2 1-337 limits assumed): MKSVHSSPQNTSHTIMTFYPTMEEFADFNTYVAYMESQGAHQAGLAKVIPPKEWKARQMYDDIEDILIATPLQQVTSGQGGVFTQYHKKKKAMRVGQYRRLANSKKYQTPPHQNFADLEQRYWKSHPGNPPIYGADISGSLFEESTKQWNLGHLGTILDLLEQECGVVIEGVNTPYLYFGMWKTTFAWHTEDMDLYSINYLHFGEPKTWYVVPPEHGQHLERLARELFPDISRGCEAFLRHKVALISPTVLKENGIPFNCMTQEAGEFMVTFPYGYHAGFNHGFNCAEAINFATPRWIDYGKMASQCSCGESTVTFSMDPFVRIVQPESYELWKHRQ
RECQ1 inh-1: blocks DNA unwinding by human RECQ1. P46063. RECQ1 DNA unwinding, red fluorescence kinetic read. Potency, µM (titrated, usually from 57.3 µM), for the others: at the top dose activity, negative = inhibition, usual class: inhibitors. 240,000 compounds, 0.54% hits;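 also: potency is read from the fitted curve at half-maximal effect; plate controls were vehicle for no effect and no enzyme for full effect; nearly all actives have a fitted effect of over 30% in size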
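RECQ1T1 50 nM; forked duplex (20 bp + 30-nt ss tails) 200 nM, ATP 2 mM final; pH 8.0, 2 mM MgCl2, 2.5 ug/ml poly(dI-dC); 15 min compound preincubation; discontinuous kinetic read over 2 h at RT.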
APE1 inh-1: inhibitors of human APE1 endonuclease; P27695; recombinant APE1, TAMRA/BHQ-2 abasic DNA cleavage fluorescence; Potency, µM (titrated, usually from 65.8 µM), inactives show top-dose activity change, negative = inhibition, hits mostly inhibitors; 350,000 compounds, 0.35% hits;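 also: potency is read from the fitted curve at half-maximal effect; plate controls were vehicle for no effect and reference inhibitor for full effect; nearly all actives have a fitted effect of over 55% in size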
Target sequence (P27695 whole entry, looked up): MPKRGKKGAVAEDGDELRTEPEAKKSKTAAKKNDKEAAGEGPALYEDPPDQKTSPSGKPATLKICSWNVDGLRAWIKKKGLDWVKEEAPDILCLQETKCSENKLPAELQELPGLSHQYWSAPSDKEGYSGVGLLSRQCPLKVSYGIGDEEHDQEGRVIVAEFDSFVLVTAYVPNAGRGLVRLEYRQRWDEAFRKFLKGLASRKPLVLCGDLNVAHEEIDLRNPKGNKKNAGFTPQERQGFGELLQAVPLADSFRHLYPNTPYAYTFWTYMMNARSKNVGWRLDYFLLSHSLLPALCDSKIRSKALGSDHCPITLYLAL
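Endonuclease cleavage of a quenched abasic-site DNA duplex (50 nM) by APE1 (0.75 nM) was tracked by TAMRA dequenching. Compounds were preincubated with enzyme 15 min at room temperature; data normalized to buffer-only and DMSO wells plus NSC13755 control.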
BLM helicase inh: Bloom syndrome helicase (human) inhibition. Potency, µM (top dose mostly 56.1 µM), without a hit: top-dose activity change, negative = inhibition, hits mostly inhibitors. recombinant BLM DNA unwinding, fluorescence dequenching. P54132. 350,000 compounds, 0.2% hits;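 also: potency is read from the fitted curve at half-maximal effect; plate controls were vehicle for no effect and no enzyme for full effect; nearly all actives have a fitted effect of over 35% in size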
PKM2 act: PKM2 (human) enzyme activation; purified PKM2, Kinase-Glo ATP luminescence, activation; response scale: 0% is enzyme alone, no compound; Potency, µM (doses to about 57.5 µM), for inactives: top-dose activation, actives largely listed as activators; P14618; 260,000 compounds, 0.34% hits; AID 1631; also: potency is read from the fitted curve at half-maximal effect; % is scaled to controls: 0 for no effect and ±100 for the full control effect; nearly all actives have a fitted effect of over 55% in size
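hPK-M2, >95% pure; 0.1 mM ADP / 0.5 mM PEP final; imidazole pH7.2 buffer w/ 7 mM MgCl2, 50 mM KCl; 1 h RT; Kinase-Glo lum. Intermediate enzyme activity for dual inhibitor/activator qHTS.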
HeLa viability: counter-screen for pyruvate kinase M2 activators: HeLa cytotoxicity; shares compounds with PKM2 act; HeLa viability, CellTiter-Glo ATP luminescence, 24 h; activity change, negative = cytotoxicity, % at 57.5 µM; 230 tested, under 10 active; AID 1898; also: % of control where 0% means no effect
APE1 inh-2: confirmation of inhibitors of human APE1 endonuclease | shares compounds with APE1 inh-1 | purified APE1, fluorogenic abasic-site DNA cleavage | Potency, µM (series often up to 57.1 µM), without a hit: at the highest dose activity change, negative = inhibition, hits mostly inhibitors | 750 compounds, 44% hits; also: potency is read from the fitted curve at half-maximal effect; % is scaled to controls: 0 for no effect and ±100 for the full control effect; nearly all actives have a fitted effect of over 30% in size
RECQ1 inh-2: blocks human RECQ1 DNA unwinding; shares compounds with RECQ1 inh-1; recombinant RECQ1 DNA unwinding, red fluorescence; Potency, µM (highest dose often 119 µM), inactives show top-dose activity, negative = inhibition, usual class: inhibitors; 1,100 compounds, 15% hits; AID 504841; also: potency is read from the fitted curve at half-maximal effect; % is scaled to controls: 0 for no effect and ±100 for the full control effect; nearly all actives have a fitted effect of over 50% in size
The depositor's hits bear a star; i = inactive; ? = inconclusive; · = no result given; [ ] = remark or other dose. Unless noted, calls follow the shape of the dose curve; as a rule, active = well fitted curve in the direction sought with a large enough effect; inconclusive = small, poorly fitted or top-dose-only effect, or another doubt; inactive = no such curve, though single readings can be large; an effect the other way counts as inactive or inconclusive.

SMILES	KDM4E inh	RECQ1 inh-1	APE1 inh-1	BLM helicase inh	PKM2 act	HeLa viability	others
CCOC(=O)C1=C(C)N=C2SCCC(=O)N2C1c1ccc(C(=O)OC)cc1 (stereo not drawn)	4%	-4%	16%	-5%	-1%	·
Cc1cc(=O)[nH]c2ccc(S(=O)(=O)Nc3ccc(O)cc3)cc12	·	·	-2%	-2%	2.2µM*	-6
COC(=O)C1=C(C(=O)OC)[C@@H]2Nc3ccccc3[C@@]23C[C@@H](C(=O)OC)N(S(=O)(=O)c2ccc(Br)cc2)C3=N1	-2%[11.4 µM]	-16%[11.5 µM]	-4%[12.4 µM]	-7%[12.4 µM]	2%[11.5 µM]	·
c1nc2nc(Nc3ccc(N4CCOCC4)cc3)nc(NC3CCCCC3)c2[nH]1	·	-19%	-5%	-10%	·	·
O=C(NCc1nnc2c(C(F)(F)F)cc(Cl)cn12)c1cccs1	·	·	-13%	-3%	2.8µM*	0
C/C=C\C=C/C(=O)Nc1cccc(C2=NOC3(C2)C[C@@H](C(N)=O)N(C(=O)/C=C/C=C\C)C3)c1 (stereo partly drawn)	?	22µM*	35µM*	10µM*	1.4µM*	4	APE1 inh-2=?
Cc1ccccc1-n1nnnc1SCc1cc(=O)n2ccsc2n1	-16%	3%	-6%	-5%	0.79µM*	-20
Cc1cc(C(C)C)n2c(nc3ccccc32)c1C#N	?	-6%	-1%	-1%	-4%	·
Cc1ccc(Nc2nc(=O)c3cccnc3s2)cc1	10%	-4%	-1%	-2%	-2%	·
Cc1cc2c(s1)c1cnn(Cc3cccc(F)c3)c(=O)c1n2C	·	·	·	·	·	-3
CCc1nnc(NC(=O)CSc2nnc3c4ccccc4n(C)c3n2)s1	7%	-11%	8%	-2%	1.4µM*	-2
COC(=O)C1=CO[C@@H](C)[C@@H]2CN3CCc4c([nH]c5ccccc45)[C@@H]3C[C@H]12	·	20%	-5%	-20%	·	·
c1ccc2c(SCc3cn4ccccc4n3)nncc2c1	-10%	-3%	?	1%	4.5µM*	-13
COc1ccc2[nH]c(=O)c(-c3noc(-c4ccccc4)n3)cc2c1	4%	-9%	10%	1%	11µM*	-27
C=CCN1C(=O)CS/C1=N\S(=O)(=O)c1ccc(Cl)cc1	8%	?	-4%	0%	19%	·	RECQ1 inh-2=-10%
O=C1CN(S(=O)(=O)c2c(F)cccc2F)CCN1S(=O)(=O)c1ccc2c(c1)OCCO2	·	·	·	·	·	0
Cc1ccc(C)c(S(=O)(=O)/N=C2\C=C(NS(=O)(=O)c3ccccc3)C(=O)c3ccccc32)c1	·	·	-16%	-7%	·	·
CC(C)C[C@H](NC(=O)CNC(=O)[C@@H]1CCCN1C(=O)[C@H](CCCNC(=N)N)NC(=O)[C@H](CC(=O)O)NC(=O)[C@@H](NC(=O)[C@H](CC(N)=O)NC(=O)[C@@H](NC(=O)[C@H](CC(=O)O)NC(=O)CNC(=O)[C@@H](NC(=O)[C@@H](NC(=O)[C@H](C)NC(=O)[C@@H](N)CCC(N)=O)[C@@H](C)O)C(C)C)C(C)C)[C@@H](C)O)C(=O)N[C@@H](CC(C)C)C(=O)N[C@@H](CC(=O)O)C(=O)N[C@@H](CC(C)C)C(=O)N[C@@H](CCCCN)C(=O)O	·	-3%	-10%	0%	·	·
CS(=O)(=O)Nc1ccc(C2=NN(C(=O)c3ccco3)C(c3ccccc3F)C2)cc1 (stereo not drawn)	?	-5%	-2%	0%	3.2µM*	0
COc1ccc(NC(=O)c2csc(Cc3ccc(Cl)cc3)n2)cc1	?	?	6%	-10%	1%	·	RECQ1 inh-2=-48%
COc1cccc(NC(=O)CSc2nnc(-c3ccc(C)cc3)o2)c1	?	8%	-4%	-2%	1.3µM*	8
O=C(O)c1cc(-c2ccco2)nn1-c1cccc(Cl)c1	?	25µM*	?	44%	25µM*	-1	RECQ1 inh-2=?
Cc1ccccc1NS(=O)(=O)c1ccc2c(c1)n(C)c(=O)n2C	-1%	-2%	2%	-3%	2.5µM*	3
O=C(O)c1ccc(NS(=O)(=O)c2ccc3c(c2)C2C=CCC2C(c2ccccc2F)N3)cc1 (stereo not drawn)	-23%	?	?	7%	20%	·	RECQ1 inh-2=-14%
CC(C)c1ccc(S(=O)(=O)c2cc3cc(Br)ccc3oc2=O)cc1	-3%	-7%	3%	1%	0.56µM*	-12
SMILES	KDM4E inh	RECQ1 inh-1	APE1 inh-1	BLM helicase inh	PKM2 act	HeLa viability	others
COc1cccc2sc(NN)nc12	?	i	-4%	-13%	-20%	·
CC(O)c1nc2ccccc2n1Cc1nnc(-c2ccc(Cl)cc2)o1 (stereo not drawn)	-8%	i	6%	-1%	7.9µM*	0
Cc1ccc(NC(=O)CSc2nc(NS(=O)(=O)c3ccccc3)cc(=O)[nH]2)cc1	?	?	?	?	-2%	·	APE1 inh-2=-38%
CNc1c([N+](=O)[O-])cnn1-c1ccc(Cl)cc1	-1%	i	14%	-2%	7.9µM*	8
CC1(C)SC(=S)N(/N=C/c2ccc(O)cc2)C1N(O)C(=O)Nc1ccc([N+](=O)[O-])cc1 (stereo not drawn)	-1%	-6%	-5%	-11%	-1%	·
Cn1c2cc(S(C)=O)sc2c2cnn(Cc3ccccc3F)c(=O)c21 (stereo not drawn)	·	·	·	·	·	10
Cc1cc2c(s1)c1cnn(Cc3ccc(C(F)(F)F)cc3)c(=O)c1n2C	·	·	·	·	·	7
NC=O	·	-3%	4%	·	·	·
C=CCn1c(SCc2ccccc2)nc2scc(-c3ccc(C)o3)c2c1=O	5%	-1%	-4%	-2%	17%	·
